High-throughput results: PubChem BioAssay, Sanford-Burnham Center for Chemical Genomics
CYP2C9 activ: human CYP2C9 activators, primary screen, biochemical, luminescence | hit rate 1.4% among 96,000 | recombinant CYP2C9, luciferin-H conversion; active compounds read high; factor 1 = untreated enzyme, 0 = blocked | Cytochrome P450 2C9 (Homo sapiens), P11712 | activation factor at 5 µM;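 active = activation factor of 2 or more for CYP2C9 at a 5 µM dose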
CYP2C19 act: human CYP2C19 activators, primary screen, biochemical, luminescence; Cytochrome P450 2C19 (Homo sapiens), P33261; recombinant CYP2C19, luciferin-H EGE luminescence; active compounds read high; 0 = fully inhibited enzyme, 1 = untreated enzyme; activation factor at 5 µM; 96,000 tested, under 10 active; AID 1025, 2008;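 active = activation factor of at least 2 at 5 µM in the primary screen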
Target sequence (P33261 whole entry, looked up): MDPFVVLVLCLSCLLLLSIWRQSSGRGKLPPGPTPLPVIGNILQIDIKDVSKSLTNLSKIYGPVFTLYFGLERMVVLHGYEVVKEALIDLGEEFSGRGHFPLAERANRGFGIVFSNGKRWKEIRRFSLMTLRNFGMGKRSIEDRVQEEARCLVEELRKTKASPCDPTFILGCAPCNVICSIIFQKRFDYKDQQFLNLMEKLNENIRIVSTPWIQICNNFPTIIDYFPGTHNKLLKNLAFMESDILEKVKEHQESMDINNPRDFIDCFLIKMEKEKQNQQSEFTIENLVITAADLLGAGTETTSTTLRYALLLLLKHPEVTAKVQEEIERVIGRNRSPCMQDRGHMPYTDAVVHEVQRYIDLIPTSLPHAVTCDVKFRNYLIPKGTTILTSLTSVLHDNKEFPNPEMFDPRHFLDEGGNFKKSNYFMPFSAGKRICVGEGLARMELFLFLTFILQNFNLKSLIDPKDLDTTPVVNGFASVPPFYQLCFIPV
CYP2C19 inhib: blockers of cytochrome P450 2C19 activity – biochemical, luminescence, ADME assay, primary screen | P33261 | CYP2C19 Supersomes, luciferin-H EGE luminescence, 30 min | inhibition, % at 5 µM | hit rate 21% among 96,000 | AID 778, 2007;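 active = CYP2C19 inhibition above a set limit at 5 µM in the primary screen, cut at about 50% in these data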
Mac1 fbg enh: enhancers of CD11b/CD18 adhesion to fibrinogen, primary screen, K562 cells, luminescence; hit rate 0.07% among 93,000; Integrin beta-2 (Homo sapiens) + Integrin alpha-M (Homo sapiens), P05107+P11215; ATPlite luminescence; activation, % at 10 µM;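 active = 10 µM primary screen giving 50% or more activity, confirmed by 40% or more on retest at that dose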
CYP2C9 inh: blockers of cytochrome P450 2C9 activity – biochemical, luminescence, ADME assay, primary screen; P11712; inhibition, % at 5 µM; hit rate 20% among 96,000; CYP2C9 Supersomes, luciferin-H conversion;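 active = blocking of liver enzyme CYP2C9 beyond about 50% at 5 µM, limit read from the data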
CD11b adhes inh: inhibitors of CD11b/CD18 adhesion to fibrinogen, primary screen, K562 cells, luminescence | hit rate 0.54% among 93,000 | inhibition, % at 10 µM | ATPlite luminescence; Mn2+ added to activate the integrin | AID 1497, 2009;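 active = primary inhibition of 50% or more at 10 µM, then 40% or more on retest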
Hits are given with their value; . = inactive; / = no result given. A selection: hits, their analogues and other compounds. The true share with any hit is near 28%.

SMILES	CYP2C9 activ	CYP2C19 act	CYP2C19 inhib	Mac1 fbg enh	CYP2C9 inh	CD11b adhes inh
CCCn1c(=O)c(F)cn(Cc2ccc(OC)c([N+](=O)[O-])c2)c1=O	.	.	.	/	.	/
CCOC(=O)C1=C(N)n2c(s/c(=C/c3ccco3)c2=O)=C(C(=O)OC)C1c1ccco1 (configuration not stated)	.	.	.	.	78	.
NC(=O)c1c(-c2cccs2)csc1N	.	.	.	.	.	.
O=C(Nc1ccccc1N1CCOCC1)c1ccccc1NS(=O)(=O)c1ccc(F)cc1	.	.	58	.	78	.
CC([NH2+][O-])C(C)(C)NO (configuration not stated)	.	.	.	.	.	.
COc1cc(NC(=O)Cn2nnc(-c3ccncc3)n2)cc(OC)c1	.	.	89	.	92	.
COC(=O)c1ccc(NC(=O)CCS(=O)(=O)c2ccc(Br)s2)cc1	.	.	.	.	60.6	.
CCCCc1c(O)nc(SCC(=O)NCCc2ccc(OC)c(OC)c2)[nH]c1=O	.	.	.	.	.	.
Cc1cc(C)n(-c2ccc(C(=O)OCc3ccccc3)cc2)n1	/	/	/	.	/	.
Nc1nonc1-c1nc2ccccc2n1CC(=O)N1CCN(c2ccc(F)cc2)CC1	.	.	.	.	.	.
CC1CCN(C(=S)c2cn(Cc3ccccc3F)c3ccccc23)CC1	.	.	.	.	.	.
CCS(=O)(=O)NCCc1csc(-c2cccnc2)n1	.	.	.	.	.	.
Cc1onc(-c2c(F)cccc2Cl)c1C(=O)NC1CCSC1=O (configuration not stated)	.	.	82	.	65	.
O=C(NCc1cccnc1)c1sc2ccccc2c1Cl	.	.	88	.	.	.
CCOc1ccc(NS(=O)(=O)c2ccc(OCC(=O)N3CCCC3)cc2)cc1	.	.	.	.	.	.
O=C(CCCn1c(=O)[nH]c2cc(Cl)ccc2c1=O)NCCCN1CCCC1=O	.	.	.	.	.	.
CCc1ccc(NC(=O)N(CCOC)C2CCN(C(C)=O)CC2)cc1	.	.	.	.	.	.
Cc1cc(NC(=O)C2CCCCC2)n(-c2nc3ccccc3[nH]2)n1	.	.	.	.	70.6	.
CC(C)CNC(=O)C1CCCN1S(=O)(=O)c1ccc(Cl)cc1 (configuration not stated)	.	.	.	.	.	.
CC(C)(C)NC(=O)C(c1ccncc1)N(C(=O)Cn1nnc(-c2cccs2)n1)C1CCCCC1 (configuration not stated)	.	.	69	.	76	.
CCOC(=O)c1c(C)c(C(=O)N2CCCCCC2)c(C)n1CC	.	.	67	.	.	.
O=C(CNC(=O)c1cnccn1)Nc1ccc(F)c(F)c1F	.	.	.	.	.	.
CCC(=O)c1ccccc1OCCCn1cncn1	.	.	90	.	.	.
O=CNNC(=O)c1cccc([N+](=O)[O-])c1	/	/	/	.	/	.
N/C(=N\c1nc(CSc2ccc(Cl)cc2)cc(=O)[nH]1)Nc1cccc2ccccc12	.	.	.	.	.	.
SMILES	CYP2C9 activ	CYP2C19 act	CYP2C19 inhib	Mac1 fbg enh	CYP2C9 inh	CD11b adhes inh
COC(=O)[C@H](C)NC(=O)Nc1cc(OC)ccc1OC	.	.	.	.	.	.
CN1CCN(C(=O)c2cccc(S(=O)(=O)N3CCCCC3)c2)CC1	.	.	.	.	.	.
CCOCCCn1c(C)nc2c(c1=O)c1nc3ccccc3nc1n2CCC1=CCCCC1	.	.	73	.	80	.
CC(C)Sc1n[nH]c2nc3c(c(=O)n12)C1(CCCC1)Cc1ccccc1-3	.	.	.	.	.	.
O=C(c1ccc(-c2ccccc2)cc1)N1CCN(C(=O)c2ccco2)CC1	.	.	.	.	.	.
CCc1cc(C(=O)Cc2ccc(F)cc2)c(O)cc1O	/	/	/	.	/	103
O=C(COC(=O)c1ccccc1NC(=O)c1ccco1)NCC1CCCCC1	.	.	79	.	95	.
Cc1ccc(C)n1-c1ccc(-c2nnco2)cc1	.	.	.	.	.	.
N#CC(C(=O)NCc1ccco1)c1nc2ccccc2nc1N1CCOCC1 (configuration not stated)	.	.	79	.	88	.
CCOc1c2c(nc3ccc(Cl)cc13)CCC2	.	.	.	.	.	.
Cc1ccc(NCCC(=O)c2cccc([N+](=O)[O-])c2)cc1	.	.	94	.	.	.
COc1ccc(/C=C/C(=O)c2ccncc2)c2ccccc12	/	/	/	.	/	.
COc1ccc(CN(C)C(C)C(=O)Nc2ccc([N+](=O)[O-])cc2Cl)cc1OC (configuration not stated)	/	/	/	.	/	.
Cc1ccc(N2C(=O)SC(N(CC(=O)O)c3cccc(C)c3)C2=O)cc1 (configuration not stated)	.	.	.	.	.	.
Cc1noc(C(=O)Nc2sc3c(c2C#N)CCC3)c1Cl	.	.	.	.	.	58
COc1cccc(C(=O)CSc2nc3ccccc3n2CC(=O)N2CCOCC2)c1	.	.	.	.	68	.
O=C(COc1ccc(Cl)cc1Cl)N1CCCN(C(=O)COc2ccc(Cl)cc2Cl)CC1	.	.	.	.	.	.
O=C1C(Cl)=C(NCC2CCCO2)C(=O)N1Cc1ccccc1 (configuration not stated)	.	.	60	.	.	.
CSc1ccccc1NC(=O)c1ccc(Br)o1	.	.	57.3	.	.	.
O=C(CSc1ccc(Cl)cc1)NCC1CCCO1 (configuration not stated)	.	.	.	.	.	.
Cc1ccc(OC(=O)CCc2c(C)nc3ncnn3c2C)cc1	.	.	56.0	.	.	.
CCCCCCn1c(SCC(=O)Nc2cc(C)on2)nc2ccccc2c1=O	.	.	.	.	71	.
CCn1c(CC(=O)Nc2ccc(C)c(Cl)c2)nnc1SCC(=O)Nc1nc(C)cs1	.	.	.	.	63	.
N#Cc1c(Nc2ccccc2)c(/C=N/N=C/c2ccccc2)c[nH]c1=O	/	/	/	.	/	.
CCCc1cc(N2CCN(c3ccccn3)CC2)n2nc(C)c(-c3ccccc3)c2n1	.	.	.	.	54	.
CCSc1nnc(-c2cccnc2)n1-c1ccc(C)c(Cl)c1	.	.	.	.	.	.
c1ccc(COc2ccc(OCCn3cncn3)cc2)cc1	.	.	92	.	96	.
CCCn1nc2cc(C(=O)NCCc3ccc(C)cc3)ccc2c1OCC	.	.	.	/	.	/
COc1ccc2[nH]c(=O)c(CN(C(=O)C3CCCO3)c3ccc(C)cc3)cc2c1 (configuration not stated)	.	.	.	.	.	.
